Inconclusive results are not listed. Entries that show only a call come without a potency. Calls of active or inactive are those of the source. The call rests on the fitted dose curve; in most records, active means well fitted curve in the direction sought with a large enough effect; inconclusive means small, poorly fitted or top-dose-only effect, or another doubt; inactive means no such curve, though single readings can be large; an effect the other way counts as inactive or inconclusive.

One test can be described thus: DH5-alpha competent E. coli microbial cell viability qHTS against the NCATS CANVASS Library (AID 1347377). Particulars: BacTiter-Glo ATP luminescence, overnight; series mostly up to 46.1 µM. The method in brief:
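Bacterial viability as ATP-dependent luminescence (BacTiter-Glo), read after overnight 37 °C exposure of DH5-alpha competent E. coli to compounds in 11-point titration.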
For orientation: qHTS replaces the single test concentration by a dilution series.
Turning to `CC=C1CN(C=O)[C@H]2C[C@@H]1[C@@H](C(=O)OC)[C@@]13CCOC21Nc1ccccc13` (stereo not given in full), the compound was called inactive.

In the case of `C[C@@H]1CC[C@@H](c2ccoc2)N2C[C@@]3(CC[C@@H]12)CS[C@@]1(CC[C@H]2[C@H](C)CC[C@@H](c4ccoc4)N2[C@@H]1O)C3`, the outcome was inactive.

With `CCN1C[C@]2(C)CC[C@@H](O)[C@]34C1[C@H](C[C@H]23)C12CCC(CC14)[C@](O)(CO)[C@H]2O` (stereo not given in full), the call was inactive.

In the case of `CO[C@@H](/C=C/CC/C=C/C(=O)O)[C@@H](O)[C@H](C)[C@@H](O)/C(C)=C/[C@H](C)C(=O)CCCC1CC(=O)NC(=O)C1`, the compound was classed as inactive.

Consider `CCCC[C@@H]1CC[C@H]2CCCC(CCC)N12` (stereo not given in full), for which the compound was called inactive.

Take `CC[C@@H]1CN2CC[C@@]3(O)C(=Nc4cccc(OC)c43)[C@@H]2C[C@@H]1/C(=C\OC)C(=O)OC`: the compound was called inactive.

Regarding `CNCCc1ccccc1`, the result was inactive.

On to `CCCCC[C@@H]1OC(=O)[C@@H](C)N(C)C(=O)[C@H](CCCCC)OC(=O)C(C)N(C)C(=O)[C@H](CCCCC)OC(=O)[C@@H](C)N(C)C(=O)[C@H](CCCCC)OC(=O)C(C)N(C)C1=O` (stereo not given in full), for which the compound was called inactive.

Take `CO[C@H](c1ccccc1)[C@H]1NC(=O)C(C)NC(=O)C(C[C@@H](C)CO)N(C)C(=O)[C@@H](C(O)c2cn(C(C)(C)C3CO3)c3ccccc23)NC(=O)C(C(C)C=C(C)C)NC(=O)C(CC(C)C)N(C)C(=O)C(C(C)C)NC1=O` (stereo not given in full): the result was inactive.

Consider `CC1=CC(=O)C2=C(C)C[C@H](O)[C@@H]3[C@H](OC(=O)[C@@H]3C)[C@@H]12`, for which the call was inactive.

For the compound `CCN1C[C@]2(C)CC[C@H](O)[C@]34C1C(C[C@H]23)[C@@]12CC[C@H](CC14)[C@](O)(COC(=O)c1ccc(OC)c(OC)c1)[C@H]2O` (stereo not given in full), the compound was classed as inactive.

Turning to `CCC(=O)CCCCC[C@@H]1NC(=O)[C@H]2CCCCN2C(=O)[C@H]([C@@H](C)CC)NC(=O)[C@H](Cc2cn(OC)c3ccccc23)NC1=O`, the result was inactive.

The nature of a further test: qHTS for Inflammasome Signaling Inhibitors: IL-1-beta AlphaLISA screen against the NCATS CANVASS Library (AID 1347379).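 Further: human THP-1 cells primed with LPS then triggered with ATP.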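 On potency: secreted IL-1B measured as AlphaLISA emission at 615 nm; potency means the concentration at half of the fitted maximal effect.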 To be noted: THP-1 LPS/ATP, IL-1B AlphaLISA secretion, 16 h; series mostly up to 57.5 µM. The method in brief:
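Secreted IL-1B from human THP-1 cells quantified by AlphaLISA 16 hr after compound addition (final up to 57.5 uM). A 1 hr compound pretreatment preceded inflammasome activation with 250 ng/mL LPS plus 1.25 mM ATP (final).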
Take `CC1=CC2CC[C@@H]3[C@@H](C)C[C@H](C)[C@@H](C1)N23` (stereo not given in full): the Potency result is “inactive”.

For the compound `CC=C1CN(C=O)[C@H]2C[C@@H]1[C@@H](C(=O)OC)[C@@]13CCOC21Nc1ccccc13` (stereo not given in full), the Potency entry is “inactive”.

As to `C[C@@H]1CC[C@@H](c2ccoc2)N2C[C@@]3(CC[C@@H]12)CS[C@@]1(CC[C@H]2[C@H](C)CC[C@@H](c4ccoc4)N2[C@@H]1O)C3`, the Potency was 8.63 µM (active).

For the compound `CCN1C[C@]2(C)CC[C@@H](O)[C@]34C1[C@H](C[C@H]23)C12CCC(CC14)[C@](O)(CO)[C@H]2O` (stereo not given in full), the Potency entry was “inactive”.

In the case of `CO[C@@H](/C=C/CC/C=C/C(=O)O)[C@@H](O)[C@H](C)[C@@H](O)/C(C)=C/[C@H](C)C(=O)CCCC1CC(=O)NC(=O)C1`, the Potency result was “inactive”.

With `CCCC[C@@H]1CC[C@H]2CCCC(CCC)N12` (stereo not given in full), the Potency result was “inactive”.

Take `C[C@]12CC(O)C3[C@@H](CCC4C[C@@H](O)CC[C@@]43CO)[C@@]1(O)CCC2C1=CC(=O)OC1` (stereo not given in full): the Potency entry was “inactive”.

Consider `CO[C@@H](/C=C/CC/C=C/C(=O)O)[C@@H](O)[C@H](C)/C=C(\C)[C@@H](O)[C@H](C)C(=O)CCCC1CC(=O)NC(=O)C1`, for which the Potency entry is “inactive”.

Consider `O=C(c1ccccc1O)c1[nH]c(Cl)c(Cl)c1-n1c(C(=O)c2ccccc2O)cc(Cl)c1Cl`, for which the Potency is 15.3 µM (active).

Take `CC[C@@H]1CN2CC[C@@]3(O)C(=Nc4cccc(OC)c43)[C@@H]2C[C@@H]1/C(=C\OC)C(=O)OC`: the Potency result is “inactive”.

For the compound `c1ccc2c3c([nH]c2c1)CNCC3`, the Potency entry was “inactive”.

As for `CNCCc1ccccc1`, the Potency result is “inactive”.

Take `CCN1C[C@]2(C)CC[C@H](O)[C@]34C1C(C[C@H]23)[C@@]12CC[C@H](CC14)[C@](O)(COC(=O)c1ccc(OC)c(OC)c1)[C@H]2O` (stereo not given in full): the Potency result is “inactive”.

(Values after PubChem BioAssay (NCATS).)
